Source: PubChem
This is a sample that favours compounds with a hit; in the whole collection about 8% have one here.
HT1080-NT tox = kills 2HG-producing HT-1080-NT fibrosarcoma cells | HT-1080-NT fibrosarcoma viability, CellTiter-Glo ATP luminescence, 48 h | actives 1.6% (n = 360,000) | Potency, µM (top dose mostly 46.1 µM), actives largely listed as cytotoxic;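 note: NT is the 2HG producing partner of a matched IDH1 knockdown line; nearly all actives have a fitted effect of over 55% in size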
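750 cells/well, RPMI + 5% FBS; 2 h settle, compound pin-transfer, 48 h at 37 degrees C. CellTiter-Glo 10 min RT, luminescence. Normalized to DMSO and media-only wells.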
HT1080 IDH1KD tx = HT-1080 IDH1 knockdown cell toxicity (counter line). HT-1080 IDH1 knockdown viability, ATP luminescence, 48 h. Potency, µM (titrated, usually from 46.1 µM), most hits filed as cytotoxic. actives 2% (n = 360,000). AID 686971
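Knockdown cells (IDH1KD HT-1080) received compounds 2 h after plating at 750 cells/well and were kept 48 h at 37 °C in 5% FBS RPMI. A CellTiter-Glo luminescence read gave % activity for curve fitting.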
KB-3-1 tox = KB-3-1 parental cell cytotoxicity; KB-3-1 viability, CellTiter-Glo ATP luminescence, 72 h; Potency, µM (series often up to 46.1 µM), most hits filed as cytotoxic; AID 1347075; actives 1.4% (n = 400,000); note: nearly all actives have a fitted effect of over 60% in size
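Cytotoxicity in the drug-sensitive parental line KB-3-1 was scored as loss of CellTiter-Glo luminescence following 72 h incubation with compound. Values come from curve fitting of normalized concentration-response data.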
MCF10A rerep = DNA re-replication induction in MCF 10a cells. MCF 10A DNA re-replication, Hoechst nuclear intensity, 48 h. Potency, µM (doses to about 46.1 µM), most hits filed as activators. actives 2.9% (n = 350,000). AID 624296; note: nearly all actives have a fitted effect of over 50% in size
KB-V1 MDR tox = kills drug-selected multidrug resistant KB-V1 cells; KB-V1 MDR cells viability, CellTiter-Glo, 72 h; Potency, µM (highest dose often 46.1 µM), usual class: cytotoxic; actives 3.4% (n = 400,000); AID 1347076; note: nearly all actives have a fitted effect of over 60% in size
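Potencies derive from concentration-effect curves fitted to normalized luminescence (CellTiter-Glo) of KB-V1 cells treated for 72 h at 37 degrees C in phenol-red-free DMEM containing 10% FBS.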
SW480 rereplic = inducers of DNA re-replication in SW480 colon cancer cells | SW480 DNA re-replication, Hoechst DNA content imaging, 48 h | Potency, µM (titrated, usually from 46.1 µM), hits mostly activators | actives 1.8% (n = 340,000); note: nearly all actives have a fitted effect of over 55% in size
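Hoechst fluorescence of nuclei (405 nm excitation, 500-530 nm emission) measured by plate-scanning imager after 48 hr compound exposure at 37 C; re-replication scored as increased number of nuclei with elevated intensity.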
A number is an active result; – = inactive; ? = inconclusive; · = no result given; ! = not active in a repeat; [ ] = dose if it differs, or a comment. Calls come from the whole dose curve; as a rule, active = well fitted curve in the direction sought with a large enough effect; inconclusive = small, poorly fitted or top-dose-only effect, or another doubt; inactive = no such curve, though single readings can be large; an effect the other way counts as inactive or inconclusive.

SMILES	HT1080-NT tox	HT1080 IDH1KD tx	KB-3-1 tox	MCF10A rerep	KB-V1 MDR tox	SW480 rereplic
COC(=O)c1ccccc1N/C=C1\CCc2c(c(C)nn2-c2ccccn2)C1=O	–	–	–	8.2µM	–	–
CCOC(=O)[C@]12CCCC=C1N(CCc1ccc(OC)c(OC)c1)C(=O)[C@H](CC(=O)NCC13CC4CC(CC(C4)C1)C3)C2	–	?	?	·	?	·
CCC(C)N1C(=O)/C(=C/c2c(NCCCOC(C)C)nc3c(C)cccn3c2=O)SC1=S (stereo not drawn)	–	–	–	–	6.5µM	–
Cc1ccc2nc(CSc3nc(C)ccc3C#N)[nH]c2c1	17.8µM	15.8µM	–	?	–	?
CC/C(=C/c1ccccc1OC)c1cc(-c2ccccc2)cc2oc3ccccc3c12	·	·	–	·	–	·
CC(C)(C)c1ccc(OCC(=O)Nc2ccc(C(=O)Nc3ccccc3C(=O)O)cc2)cc1	–	–	–	18µM	?	–
CCOC(=O)c1cc2c(=O)n3ccccc3nc2n(C(C)C)c1=NC(=O)c1c(-c2c(F)cccc2Cl)noc1C	–	–	?	?	?	18µM
Cc1cccc(NCc2nc3ccccc3n2CCOc2ccccc2C)c1	·	·	–	·	–	·
O=c1c2c(nc3n1CCCCC3)-c1ccccc1CC21CCCCC1	–	–[9.24 µM]	–	–	–	–
O=C(Nc1ccc(Cl)cc1)c1ccc(S(=O)(=O)N2CCOCC2)cc1	–	–	–	–	–	–
COC(=O)c1cc(=O)n(Cc2cccs2)c(=Nc2ccc(F)cc2)s1	?	?	?	–	–	–
COc1ccccc1CNC(=O)CCn1c(=O)c2ccccc2n(CC(=O)Nc2cc(Cl)ccc2C)c1=O	·	·	–	·	–	·
c1ccc(-c2nnc(CN3CCN(c4ccccn4)CC3)o2)cc1	·	·	–	·	–	·
CCN(CC)P(=O)(Nc1cccc(C(F)(F)F)c1)c1ccc(N(C)C)cc1NC(=O)c1ccco1 (stereo not drawn)	–	–	–	0.82µM	–	–
CN(C)CC1CCC/C(=C/c2ccc(Cl)cc2)C1=O (stereo not drawn)	–	?	?	18.4µM	?	?
Cc1ccc(S(=O)(=O)N2CCc3cc(C(=O)NCCc4ccccc4)ccc32)cc1	·	·	–	·	–	·
Fc1ccc(/C=C\c2nccc3c2[nH]c2ccccc23)cc1	?	23µM	–	6.5µM	–	18µM
COc1ccc(CCNC(=O)c2cc3cc(Cl)ccc3nc2N)cc1OC	–	18µM	–	·	–	·
CCn1ccc2cc(S(=O)(=O)N3CCCN(C(=O)Nc4ccccc4C(F)(F)F)CC3)ccc21	·	·	–	·	?	·
CCC(=O)OCCCNc1nc(-c2ccc(Cl)cc2)nc2ccccc12	·	·	–	·	–	·
Cc1ccc(-n2nc3c(=O)n(CC(=O)NCC(C)c4ccccc4)nc(C)c3c2C)cc1 (stereo not drawn)	·	·	–	·	–	·
Cc1ccc(N2C(=O)C3C4C=CC(CNC(=S)Nc5ccc(Cl)cc5)(O4)C3C2=O)cc1 (stereo not drawn)	–	–	?	?	8.2µM	–
CCCCN(C)CCNC(=O)c1ccc2c(=O)n(CCc3ccccc3)c(=O)[nH]c2c1	·	·	–	·	–	·
CCOc1cc(/C=C/C(=O)c2ccc(OC)c(CN3CCOCC3)c2)cc(Br)c1O	?	23µM	?	?	?	?
CN(C)c1cccc(-c2nnc(N3CCC(C(N)=O)CC3)s2)c1	·	·	–	·	–	·
SMILES	HT1080-NT tox	HT1080 IDH1KD tx	KB-3-1 tox	MCF10A rerep	KB-V1 MDR tox	SW480 rereplic
CCOC(=O)c1c(NC(=O)CN2C(=O)NC3(CCC(C)CC3)C2=O)sc(C)c1-c1ccc(C)cc1 (stereo not drawn)	–	–	–	–	–	–
COc1ccccc1N1CCN(C(=O)/C=C/c2ccc(C)cc2)CC1	–	–	–	23µM	16µM	–
Cc1cccc(CNC(=O)c2ccc3nc(-c4ccccc4)c(-c4ccccc4)nc3c2)c1	·	·	–	·	–	·
CCCCn1cc(S(=O)(=O)c2ccc(CC)cc2)c(=O)c2cc(F)c(N3CCOCC3)cc21	·	·	–	·	–	·
COc1ccc(-c2cc(C(=O)NCCc3ccccc3)c3c(-c4ccc(Cl)cc4)[nH]nc3n2)cc1	·	·	–	·	23µM	·
COC(=O)c1c(NC(=O)CSc2nnnn2-c2ccccc2)sc2c1CCC(C)C2 (stereo not drawn)	–	–	–	–	?	?
CS(=O)(=O)c1ccc2nc(NC(=O)C3CC(=O)N(c4ccccc4)C3)sc2c1 (stereo not drawn)	–	–	–	–	–	–
CCOc1cc(/C=N/Nc2nnc(C)n2N)ccc1OC(C)=O	16µM	21µM	–	18µM	–	–
CN(NC(=O)Nc1ccc(Cl)cc1)c1ncc(C(F)(F)F)cc1Cl	?	?	?	–	16µM	?
Cc1ccc(-n2ncc(C(=O)NCCCN3CCN(C)CC3)c2C2CCN(C(=O)OC(C)(C)C)CC2)cc1	·	·	–	·	–	·
C#C[C@]1(O)CC[C@H]2[C@@H]3CCc4cc(OC5CCCC5)ccc4[C@H]3CC[C@@]21C	16.4µM	20.6µM	?	13.3µM!	–	?
Cc1nc(NC(=O)c2ccc(-c3cc4ccccc4oc3=O)cc2)ccc1Br	–	–	–	–	–	–
CC(C)N(CC(=O)Nc1ccc(Cl)cc1C(F)(F)F)C(=O)CCl	6.51µM	6.51µM	–	?	?	?
CCOC(=O)N1CCN(C(=O)CN(c2ccc(Cl)c(C(F)(F)F)c2)S(C)(=O)=O)CC1	–	–	–	–	23µM	–
CC(=O)NCCc1nc2ccccc2n1CCCCOc1ccc(Cl)cc1	·	·	–	·	–	·
CN(C)c1ccc(N=Nc2ccc(S(=O)(=O)O)cc2)cc1	·	·	–	·	–	·
CN1CCN(Cc2nnc(-c3ccccc3)o2)CC1	–	–	–	–	–	–
Cc1c(Cl)cccc1Nc1nn2c(=O)c3ccc(C(=O)NCCC4=CCCCC4)cc3nc2s1	·	·	?	·	–	·
COc1ccc2[nH]c3c4c(ccc3c2c1)C(=O)C=CC4=O	13µM	16µM	9.2µM	?	–	3.3µM
CCOC(=O)C1C(C(=O)OCC)C1(c1ccccc1)c1ccccc1 (stereo not drawn)	–	–	–	?	10µM	–
Cc1ccc(CN(c2ccc(C(=O)Nc3ccc4c(c3)OCO4)cc2)S(C)(=O)=O)cc1	–	–	–	–	6.5µM	–
CCOc1ccc(C(=O)Nc2cnn(Cc3ccc(Cl)c(Cl)c3)c2)cc1	?	?	?	0.65µM	2.6µM	–
Cc1ccc(OCc2nc(-c3ccc(C(=O)N4CCN(c5cccc(C(F)(F)F)c5)CC4)cc3)oc2C)cc1	·	·	–	·	–	·
COc1ccc(-c2cc(NC=O)c3ncc(-c4ccc(OC)c(OC)c4)n3c2)cc1	1.03µM	0.581µM	1.64µM	·	3.66µM	·
COc1ccc(-n2ncc3c(NCc4ccc5c(c4)OCO5)ncnc32)cc1	–	–	–	–	–	–
Clc1ccccc1Cn1nnc2c(N3CCCC3)ncnc21	?	20µM	–	–	–	–
CCN(CC(=O)Nc1ccccc1OC)CC(=O)Nc1ccccc1-c1ccccc1	15µM	7.3µM	21µM	15µM	8.2µM	?
